High-throughput results (PubChem)
A selection: hits, their analogues and other compounds. The true share with any hit is near 5.7%.
hcDAF12 agonist – activates DAF-12 receptor from parasite H. contortus; HEK293 hcDAF-12 lit1-tk-luc reporter, luminescence; 0% DMSO, 100% Δ7-dafachronic acid; 370,000 tested, 1.4% active; activation, % at 6.8 µM;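 active = activation above the mean of all tested compounds plus 3 SD, cut at about 5.5% in these data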
DAX1 inh-1 – inhibitors of human orphan nuclear receptor DAX1 (NR0B1) | P51843 | HEK293 Gal4-DAX1 luciferase reporter, luminescence | inhibition, % at 6.75 µM | 340,000 tested, 0.99% active;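 active = inhibition above the mean over all tested compounds plus 3 SD, cut at about 4.2% in these data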;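 note: inhibition shows as a rise in luminescence from relieved DAX1 repression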
Target sequence (P51843 207-470 limits assumed): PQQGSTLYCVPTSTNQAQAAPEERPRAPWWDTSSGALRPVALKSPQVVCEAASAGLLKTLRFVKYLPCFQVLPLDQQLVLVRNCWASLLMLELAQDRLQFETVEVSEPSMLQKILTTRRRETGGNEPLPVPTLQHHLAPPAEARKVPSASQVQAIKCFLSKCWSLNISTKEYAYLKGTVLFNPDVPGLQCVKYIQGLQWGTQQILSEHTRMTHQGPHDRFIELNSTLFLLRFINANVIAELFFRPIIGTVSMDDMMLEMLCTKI
hgDAF12 agonist – agonists of H. glycines DAF-12 nuclear receptor | HEK293 GAL4-hgDAF12 UAS-luciferase reporter, agonist luminescence; normalized to butyrate control | activation, % at 6.8 µM | 370,000 tested, 1.8% active | AID 687014;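 active = activation above a cutoff set at the mean of all screened compounds plus 3 SD, cut at about 10% in these data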
DAX1 inh-2 – blocks DAX1 repression of SF-1 activated StAR promoter; HEK293T StAR-luciferase reporter, SF-1/DAX-1 repression relief; inhibition, % at 6.8 µM; 370,000 tested, 1.1% active;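 active = inhibition above the mean over all tested compounds plus 3 SD, cut at about 3.6% in these data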;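 note: higher inhibition means more luminescence from relief of DAX-1 repression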
AHR act – activators of human aryl hydrocarbon receptor | activation, % at 5 µM | AHR-responsive luciferase reporter cells, luminescence | AID 2796 | 320,000 tested, 2.5% active | P35869; in the data active = activation above about 47%
ssDAF-12 act – S. stercoralis DAF-12 activation, primary screen; HEK293 ssDAF-12/GRIP1 lit1-tk-luc reporter, luminescence; % of 3 µM dafachronic acid response; activation, % at 6.8 µM; 370,000 tested, 1% active; AID 652126;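 active = activation above the mean over all tested compounds plus 3 SD, cut at about 0.9% in these data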
Numbers stand for hits.

`O=C(NCCc1ccccn1)c1c(-c2ccccc2)sc2ccccc12` gave hcDAF12 agonist inactive, DAX1 inh-1 inactive, hgDAF12 agonist inactive, DAX1 inh-2 inactive, AHR act inactive and ssDAF-12 act inactive.
Screening COc1cccc(C2c3c(oc4ccccc4c3=O)C(=O)N2Cc2ccco2)c1 (stereo not drawn) returned hcDAF12 agonist inactive, DAX1 inh-1 inactive, hgDAF12 agonist inactive, DAX1 inh-2 inactive, AHR act 81.8 and ssDAF-12 act inactive.
`NC(=O)CCn1c(C(=O)c2cccc([N+](=O)[O-])c2)c2ccccc2[n+]1[O-]` gave hcDAF12 agonist inactive, DAX1 inh-1 inactive, hgDAF12 agonist inactive, DAX1 inh-2 inactive, AHR act 57 and ssDAF-12 act 1.1.
COc1cc(C(=O)OCC(C)=O)ccc1OCc1c(C)noc1C was read as hcDAF12 agonist inactive, DAX1 inh-1 inactive, hgDAF12 agonist inactive, DAX1 inh-2 inactive and ssDAF-12 act inactive.
For COc1ccc2[nH]c3c(c2c1)CCN[C@]31C(=O)Nc2ccccc21 the results were hcDAF12 agonist inactive, hgDAF12 agonist inactive, DAX1 inh-2 inactive and ssDAF-12 act inactive.
For COc1ccc(CCNc2nc(-c3sc(C)nc3C)cs2)cc1OC the results were hcDAF12 agonist inactive, DAX1 inh-1 inactive, hgDAF12 agonist inactive, DAX1 inh-2 inactive, AHR act 52 and ssDAF-12 act inactive.
O=C(Nc1sc2c(c1C(=O)O)CCCC2)c1cccs1 was read as hcDAF12 agonist inactive, DAX1 inh-1 inactive, hgDAF12 agonist inactive, DAX1 inh-2 inactive, AHR act inactive and ssDAF-12 act inactive.
For Cc1ccc(C(=O)N/N=C\C=C\c2ccccc2[N+](=O)[O-])cn1 the results were hcDAF12 agonist inactive, DAX1 inh-1 inactive, hgDAF12 agonist inactive, DAX1 inh-2 inactive, AHR act 58.9 and ssDAF-12 act inactive.
For O=C(c1ccccc1)n1ccc2ccccc21 the results were hcDAF12 agonist inactive, DAX1 inh-1 inactive, hgDAF12 agonist inactive, DAX1 inh-2 inactive, AHR act 62 and ssDAF-12 act inactive.
For CCC(C(=O)NCCCN1CCOCC1)n1c2ccccc2c2nc(=O)cc(C)n21 (stereo not drawn) the results were hcDAF12 agonist inactive, DAX1 inh-1 inactive, hgDAF12 agonist inactive, DAX1 inh-2 inactive, AHR act inactive and ssDAF-12 act inactive.
For Clc1ccc(-c2nc3ccc(Cl)cn3c2Cc2ccsc2)cc1 the results were hcDAF12 agonist inactive, hgDAF12 agonist 11.1, DAX1 inh-2 3.8 and ssDAF-12 act inactive.
For CCOC(=O)C1C(c2ccc(O)c(O)c2)NC(=S)NC1(O)C(F)(F)F (stereo not drawn) the results were hcDAF12 agonist inactive, DAX1 inh-1 inactive, hgDAF12 agonist inactive, DAX1 inh-2 inactive, AHR act inactive and ssDAF-12 act inactive.
`CNCCCNC(=O)c1ccc(/C=N/O)nc1` gave hcDAF12 agonist inactive, DAX1 inh-1 inactive, hgDAF12 agonist inactive, DAX1 inh-2 inactive, AHR act inactive and ssDAF-12 act inactive.
Screening Cc1cccc(-n2ncc3c(NCc4ccccc4)ncnc32)c1 returned hcDAF12 agonist inactive, DAX1 inh-1 inactive, hgDAF12 agonist 12, DAX1 inh-2 inactive, AHR act inactive and ssDAF-12 act inactive.
`Cc1occc1-c1nnc(SCCNCCO)o1` gave hcDAF12 agonist inactive, DAX1 inh-1 inactive, hgDAF12 agonist 13, DAX1 inh-2 inactive, AHR act inactive and ssDAF-12 act inactive.
`CCOc1cccc(-c2cc(NCCc3ccccn3)n3nccc3n2)c1` gave hcDAF12 agonist inactive, hgDAF12 agonist inactive, DAX1 inh-2 inactive and ssDAF-12 act inactive.
For O=C(O)CCC(=O)Nc1cc(C(F)(F)F)cc(C(F)(F)F)c1 the results were hcDAF12 agonist inactive, DAX1 inh-1 inactive, hgDAF12 agonist inactive, DAX1 inh-2 inactive, AHR act inactive and ssDAF-12 act inactive.
For O=C(Nc1ccc(N2CCN(c3ccccc3)CC2)c(F)c1)C1CC1 the results were hcDAF12 agonist 5.8, DAX1 inh-1 inactive, hgDAF12 agonist inactive, DAX1 inh-2 inactive, AHR act inactive and ssDAF-12 act inactive.
Screening C/C(=N\NC(=O)c1ccncc1)c1cccs1 returned hcDAF12 agonist inactive, DAX1 inh-1 inactive, hgDAF12 agonist inactive, DAX1 inh-2 inactive, AHR act inactive and ssDAF-12 act inactive.
Cc1c(C(=O)c2ccc(Cl)cc2Cl)cnc2cc3c(cc12)OCO3 was read as hcDAF12 agonist inactive, DAX1 inh-1 inactive, hgDAF12 agonist inactive, DAX1 inh-2 inactive, AHR act inactive and ssDAF-12 act inactive.
`CC1=CC(C)(C)N=C(NC#N)N1` gave hcDAF12 agonist inactive, DAX1 inh-1 inactive, hgDAF12 agonist inactive, DAX1 inh-2 inactive, AHR act inactive and ssDAF-12 act 1.0.
COC(=O)Nc1nnc(/C=C/c2ccccc2)s1 was read as hcDAF12 agonist inactive, DAX1 inh-1 inactive, hgDAF12 agonist inactive, DAX1 inh-2 inactive, AHR act inactive and ssDAF-12 act inactive.
For CC#CC(=O)N1CCC(CO)(CCc2ccccc2)CC1 the results were hcDAF12 agonist inactive, DAX1 inh-1 inactive, hgDAF12 agonist inactive, DAX1 inh-2 inactive, AHR act inactive and ssDAF-12 act inactive.
O/N=C(\c1ccc(Cl)cc1)c1ncc(C(F)(F)F)cc1Cl was read as hcDAF12 agonist inactive, DAX1 inh-1 inactive, hgDAF12 agonist inactive, DAX1 inh-2 inactive, AHR act 79.0 and ssDAF-12 act inactive.
For COc1cccc(-n2c(CN3CCN(c4ccc(C)cc4)C(C)C3)nc3ccc([N+](=O)[O-])cc3c2=O)c1 (stereo not drawn) the results were hcDAF12 agonist 5.8, DAX1 inh-1 inactive, hgDAF12 agonist inactive, DAX1 inh-2 inactive, AHR act inactive and ssDAF-12 act inactive.
C/C(=N\NC(=O)OC(C)(C)C)c1ccc(-n2ccnc2)cc1 was read as hcDAF12 agonist inactive, DAX1 inh-1 inactive, hgDAF12 agonist inactive, DAX1 inh-2 inactive, AHR act 68.3 and ssDAF-12 act inactive.
`O=C(NCC1CCCO1)c1cc2ccccc2nc1Cl` (stereo not drawn) gave hcDAF12 agonist inactive, DAX1 inh-1 4.3, hgDAF12 agonist inactive, DAX1 inh-2 inactive, AHR act inactive and ssDAF-12 act inactive.
Screening Cc1nn(-c2ccccc2)c2sc(C(=O)NNC(=O)COc3ccccc3)cc12 returned hcDAF12 agonist inactive, DAX1 inh-1 inactive, hgDAF12 agonist inactive, DAX1 inh-2 inactive, AHR act 57.8 and ssDAF-12 act 1.6.
`COc1ccc(Cl)cc1C(=O)NNC(=O)c1nn(C)c(=O)c2ccccc12` gave hcDAF12 agonist inactive, DAX1 inh-1 inactive, hgDAF12 agonist inactive, DAX1 inh-2 inactive, AHR act 65.7 and ssDAF-12 act inactive.
CNc1nc(-c2ccc3c(c2)CCN3C(=O)c2ccccc2F)c(C)s1 was read as hcDAF12 agonist inactive, DAX1 inh-1 inactive, hgDAF12 agonist inactive, DAX1 inh-2 inactive, AHR act inactive and ssDAF-12 act inactive.
CCCCCc1ccc2cc(C#N)ccc2n1 was read as hcDAF12 agonist inactive, hgDAF12 agonist inactive, DAX1 inh-2 inactive and ssDAF-12 act inactive.
